These results are taken from ChEMBL document CHEMBL1157539, “Thousands of chemical starting points for antimalarial lead identification” (Nature, 2010).

Molecules are shown by their SMILES.

In this assay the test system is Plasmodium falciparum. Kind of assay: GSK_TCMDC: Inhibition of Plasmodium falciparum 3D7 in whole red blood cells, using parasite LDH activity as an index of growth. Test compounds present at 2uM. In kind it is functional.
`Cc1cc(C2CCN(CCCCNC(=O)c3ccc(NC(=O)c4ccc(Cl)cc4)cc3)CC2)c(C)cc1OCc1ccccn1.Cl` displayed an Inhibition of 96%. For `O=C(/C=C/c1ccc(Cl)c(Cl)c1)NCCCCCN1CCC(NC(=O)c2ccc3ccccc3c2)CC1` the value was 87%; for `Cn1cnc2c(Nc3ccncc3)nc(-c3ccc(OC(F)(F)F)cc3)nc21.O=C(O)C(F)(F)F`, 100%. As for `COc1ccc(C2C(C(=O)Nc3cc(OC)c(OC)c(OC)c3)c3cc(OC)c(OC)cc3C(=O)N2C)cc1` (stereo not drawn), the Inhibition amounted to 98%. For `Cc1cc(F)ccc1-c1nc(NCC(O)CNCCc2ccccc2)nc2c1ccc(=O)n2-c1c(F)cccc1F.O=C(O)C(F)(F)F` (stereo not drawn) the value was 100%.

As for `Cc1cccc2nc(-c3ccc(-c4ccc(NC(=O)Nc5cccc(C#N)c5)cc4)s3)[nH]c12`, the Inhibition is reported as 100%. For `CS(=O)(=O)CCNCc1ccc(-c2ccc3c(Nc4ccc(Oc5ccccn5)cc4)ccnc3c2)o1` the value was 100%. For `C1=CN(Cc2ccccc2)C=CC1=C1C=Nc2ccccc21` the value was 90%; for `CCCCc1cc(NCC)nc(Nc2ccc(F)cc2)n1`, 98%. Molecule `CCCC(C)Nc1nc(C)cc(N[C@@H](CC(C)C)C(=O)NC2CCCC2)n1.O=C(O)C(F)(F)F` (stereo partly drawn) showed an Inhibition of 85%.

`CN1CCN(Cc2ccc(-c3ccc4c(Nc5ccc(Oc6ccccn6)cc5)ccnc4c3)o2)CC1` registered an Inhibition of 100%.

The molecule `COc1ccccc1C1CCN(C2CCC(NC(=O)/C=C/c3cc(F)cc(F)c3)CC2)CC1` (stereo not drawn) displayed an Inhibition of 91%. For `CCCCCCCN1CC[C@@H](CCCc2ccnc3ccc(OCCC4CCNCC4)cc23)[C@@H](CC)C1.Cl`, the Inhibition is 100%.

For orientation: Inhibition means the percentage by which the read-out fell short of the control. Read a low Inhibition as a weak effect.
